Experimental data as given in the supplement of paper PMC3334620.
Over roughly 33,000 sequences, “E-score (-0.5 to 0.5)” has its median near -0.017; the highest 2% begin near 0.3. Many of the other results were omitted from the sample, so the highest values are more common in it than they were.

The sequences below were run against T1, Sut1 (UniProt P53032) (assay: PBM E-score (8-mer binding enrichment) (E-score (-0.5 to 0.5)); higher = stronger / more preferred TF binding). Conditions: protein concentration: 200 nM; construct: GST-full length.
T1 sequence: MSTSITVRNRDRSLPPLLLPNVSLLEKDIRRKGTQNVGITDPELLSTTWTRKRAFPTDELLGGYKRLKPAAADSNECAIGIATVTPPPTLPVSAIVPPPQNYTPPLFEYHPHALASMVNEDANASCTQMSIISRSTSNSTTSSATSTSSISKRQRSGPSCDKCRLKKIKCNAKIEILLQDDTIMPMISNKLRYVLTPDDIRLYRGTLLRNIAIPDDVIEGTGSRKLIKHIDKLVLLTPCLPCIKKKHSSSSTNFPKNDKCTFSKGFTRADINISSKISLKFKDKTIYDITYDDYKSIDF
How it was run: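 Using PURExpress in vitro transcription/translation, GST-tagged yeast transcription factors were made in full-length or DNA-binding-domain form. These were applied at about 100-200 nM to double-stranded universal all-10-mer Agilent arrays, and bound protein was detected with fluorescent anti-GST. Scans were normalised with masliner before the Universal PBM Analysis Suite assigned E-scores to ungapped eight-base words pooled with their reverse complements.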

| Sequence | PBM E-score |
| --- | --- |
| GACGCGTC | -0.325 |
| ACCTTGCC | -0.0123 |
| CATAATAA | 0.131 |
| ATGTAGTC | 0.18 |
| CATCTCCG | 0.478 |
| ACACCCTA | -0.127 |
| GTGGGAAA | -0.0448 |
| AACTAGGA | 0.0329 |
| ATTTTAAA | 0.307 |
| ATTCTCCC | -0.0729 |
| ACATCTAT | 0.17 |
| GATATTAA | 0.285 |
| GGAGAGCA | -0.125 |
| CACCGGAA | 0.361 |
| CGGCCTGC | -0.186 |
| CGCCGGTC | -0.0721 |
| ATGTCCGA | 0.45 |
| AGACGAGG | -0.182 |
| CTTCGGAA | 0.335 |
| AATCAAGA | 0.0025 |
| CGCAATGA | -0.0747 |
| ACCCGGTC | -0.124 |
| GTAGCTCA | -0.0732 |
| CCCGGAGA | 0.374 |
| TATTTCAA | 0.301 |

| Sequence | PBM E-score |
| --- | --- |
| GAAACTGA | -0.0944 |
| AAATATGT | 0.317 |
| CCTGGTCA | -0.307 |
| ACAACAGT | 0.0455 |
| AGATATTA | 0.211 |
| AGCCTACG | -0.109 |
| ATGGTGTC | -0.14 |
| CTAACGGA | 0.305 |
| ATACGGAT | 0.0822 |
| CTGCCAAA | -0.0297 |
| AGTTCTCC | 0.0174 |
| ACCCGGGC | -0.0147 |
| CTGGAGTA | 0.0562 |
| ACAGTTCG | 0.183 |
| ATCGGACC | 0.353 |
| CGTACGAG | -0.098 |
| CAAGATTC | 0.235 |
| CCGGAGAG | 0.253 |
| AACTAACA | 0.0858 |
| ACACTCGG | 0.00116 |
| GGTTCGGA | 0.423 |
| ATCAAGAG | 0.117 |
| ATGTGATC | 0.144 |
| CACAAACG | 0.127 |
| CAGCTTGG | 0.0282 |

| Sequence | PBM E-score |
| --- | --- |
| GATACGGA | 0.364 |
| CGGAGTGC | 0.468 |
| AAGCATTC | 0.0319 |
| GAAGTCTA | 0.0111 |
| CCTTCGAC | -0.232 |
| TATACGAA | 0.194 |
| CAGTTTGG | -0.198 |
| AAATCCGG | 0.36 |
| ATATATAG | 0.329 |
| ATATCGGA | 0.331 |
| TGCGCAAA | 0.0678 |
| TAAGATCA | 0.0673 |
| GGGGCCAC | -0.304 |
| ATCCGCAA | -0.0823 |
| GCGCCAGA | -0.088 |
| AGTCCGAC | 0.477 |
| ATTATATG | 0.134 |
| CGAGTCCG | 0.426 |
| CCTCCGAC | 0.0212 |
| TGACTTAA | 0.153 |
| ATCCATTA | 0.076 |
| GTTTGGTA | 0.178 |
| CCCCGAGC | 0.163 |
| ATCAAACG | 0.132 |
| GTACGTCA | -0.0804 |

| Sequence | PBM E-score |
| --- | --- |
| ATCCGAGA | 0.198 |
| CTAACTAA | 0.142 |
| ACGGAGGA | 0.0201 |
| GTCTCGTA | -0.0582 |
| CCTACTAC | -0.0856 |
| CTGGTTCA | -0.0784 |
| TACTAAAA | 0.207 |
| GCTCGGAA | 0.165 |
| CTCAGTTC | -0.0325 |
| GAATGATA | 0.259 |
| GGACGGAC | 0.285 |
| ATTCGGAC | 0.455 |
| AAGCCAGT | -0.176 |
| GATTATTA | 0.229 |
| ACCGGAAT | 0.204 |
| ACGGTATA | -0.115 |
| ATCGGCGC | -0.0591 |
| AGCCTAGA | -0.224 |
| GCACCCAC | -0.155 |
| ACCGAACA | 0.121 |
| ATCATTAA | 0.305 |
| TAAAAACA | 0.188 |
| CCACCGGG | -0.0405 |
| CGGTCCGA | 0.264 |
| CGAGGTCA | -0.0467 |

| Sequence | PBM E-score |
| --- | --- |
| GCCTTAAA | 0.0657 |
| AACCGGAA | 0.229 |
| AGGGGTTA | -0.273 |
| CATATGCG | -0.0808 |
| AATCCGAA | 0.159 |
| CTTTCGTA | 0.0877 |
| TCCCCGAA | 0.228 |
| GTGTCCGA | 0.149 |
| AAATGATG | 0.16 |
| CCGGAAAG | 0.276 |
| AGGAGTGC | -0.143 |
| CTCCGTTA | 0.335 |
| ATTACTGA | 0.037 |
| CAATTCCA | -0.032 |
| AAACCCCG | 0.441 |
| AATTATAG | 0.257 |
| CTCCCGGA | 0.232 |
| ACCAACCG | 0.0755 |
| CTGGTTTA | -0.0882 |
| AGATGGCA | 0.0507 |
| AAAAGGCA | 0.114 |
| AAGTTATA | 0.186 |
| CGAGGGTC | -0.194 |
| ATCCGAAA | 0.272 |
| AAGTTGCG | 0.108 |

| Sequence | PBM E-score |
| --- | --- |
| AGCTCCTC | -0.098 |
| AGTTATAA | 0.155 |
| CCCTCCGG | 0.00905 |
| AATAGAGC | 0.0828 |
| ATAAATTG | 0.268 |
| CTGACATC | 0.0186 |
| TATATACA | 0.316 |
| GTGCAGGA | -0.23 |
| TGGAATAA | 0.122 |
| CGTAATAA | 0.0956 |
| ATGTGCGA | -0.0365 |
| CTTCTGGA | -0.0307 |
| GACCGAAC | 0.0271 |
| AGTATATA | 0.395 |
| CCAAGTTC | -0.107 |
| AATCCGTG | -0.153 |
| AATAAATA | 0.374 |
| GGGACAAC | -0.231 |
| ATCTCCGA | 0.477 |
| ATAAGTCC | 0.317 |
| ATCGATGG | -0.0596 |
| AAAATAGC | 0.0485 |
| CCGGCCGA | 0.0979 |
| GACCGGCA | -0.308 |
| CCTCGGAG | 0.446 |

| Sequence | PBM E-score |
| --- | --- |
| AACTTACT | 0.0273 |
| CTTACTAC | 0.0954 |
| TACAGCGA | -0.145 |
| CGTACTAC | 0.0559 |
| CGATTTCA | 0.0969 |
| AGGACTGA | -0.109 |
| ACTCGAGT | 0.0517 |
| TGTTTTAA | 0.253 |
| AGGCCATC | -0.149 |
| CATATTGG | 0.112 |
| CATGTCCC | -0.1 |
| CTCCGTCA | 0.369 |
| TTCCGCAA | 0.166 |
| GCCCAAAA | -0.0622 |
| AGGGCTGA | -0.161 |
| CCCAAGGC | -0.0767 |
| CATCTCCC | -0.138 |
| GTCCGGGA | 0.413 |
| AGCCACCT | -0.248 |
| GAGGACTA | 0.0368 |
| GCCCGAAA | 0.111 |
| AGCCCGTG | -0.224 |
| TAATATTA | 0.313 |
| CTACGGAG | 0.381 |
| ATCGACCC | 0.0935 |

| Sequence | PBM E-score |
| --- | --- |
| TCGGCCGA | 0.323 |
| CCTTGAAG | -0.0873 |
| ATCGGACA | 0.257 |
| TACACTCA | 0.0601 |
| ACTTCGGA | 0.397 |
| GACTGGGC | -0.0754 |
| CAACGGTC | -0.0872 |
| ATCTCCAA | 0.158 |
| CATATATA | 0.299 |
| CGGCTTTA | 0.0621 |
| GTAGACAA | 0.157 |
| CCCCGTCC | -0.194 |
| GCAATACA | 0.196 |
| GCCTCGGA | 0.198 |
| GTCCGTAA | 0.342 |
| AGCGGAGG | -0.201 |
| CCCTGGGC | -0.324 |
| CCGCGAAC | 0.0271 |
| CCGAAAAC | 0.164 |
| CATTCCGA | 0.25 |
| AGCTTAAC | 0.0213 |
| ACACCGGA | 0.343 |
| GCCCGCGA | -0.0595 |
| GCGGGAGC | -0.162 |
| AACTAACT | 0.175 |

| Sequence | PBM E-score |
| --- | --- |
| GAGCTAAA | 0.106 |
| AACCCCCG | -0.193 |
| TGTAATAA | 0.315 |
| AAGTTACC | 0.158 |
| AATTTATA | 0.276 |
| AATACGGA | 0.286 |
| CGGACTGA | 0.298 |
| ATTATTTG | 0.319 |
| AGATTAAA | 0.324 |
| CATCGAAC | -0.0517 |
| ACCAAACT | -0.0181 |
| CACATCGA | -0.0466 |
| ATCCGGCA | -0.166 |
| CGCCGTAG | 0.0361 |
| GATCAAAC | -0.00328 |
| GTCCGATA | 0.362 |
| AACTCGAA | -0.0516 |
| ATTCCGAA | 0.378 |
| CCAGCTGG | -0.188 |
